Source: PubChem BioAssay (Tox21)
Inconclusive results are not listed. A number with no mark means an inactive call. Calls follow the shape of the full dose curve.

The molecules below were run against Vitamin D3 receptor (Homo sapiens) (UniProt P11473) (assay: qHTS assay to identify small molecule agonists of the vitamin D receptor (VDR) signaling pathway (AID 743222)). Settings: HEK293T VDR-UAS-bla, beta-lactamase FRET ratio, 16 h; series mostly up to 63.5 µM; activation: at the top concentration.
Source text: National Center for Advancing Translational Sciences [NCATS]
NIH Chemical Genomics Center [NCGC]
U.S. Environmental Protection Agency [EPA]
National Institutes of Environmental Health Sciences [NIEHS]
National Toxicology Program [NTP]
U.S. Food and Drug Administration [FDA]
The vitamin D receptor (VDR), a member of nuclear hormone receptor superfamily, plays a critical role in calcium homeostasis and bone metabolism. It is also involved in cell differentiation and growth, and thrombogenicity.
Tox21 Assay Protocol Summary:
VDR-bla cells were dispensed at 2,000 cells/6 uL/well into black wall/clear-bottom 1536-well plates using a Multidrop Combi (Thermo Fisher Scientific, Waltham, MA) dispenser. After the assay plates were incubated at a 37C and 5% CO2 for 4 h, 23 nL of compounds dissolved in DMSO, positive controls or DMSO only was transferred to the assay plate by a Pintool station (Kalypsys, San Diego, CA). The plates were incubated at 37C and 5% CO2 for 16 h. After 1 uL of LiveBLAzerTM B/G FRET substrate was added using a Bioraptr Flying Reagent Dispenser (FRD) workstation (Beckman Coulter, Indianapolis, IN, USA), the plates were incubated at room temperature for 2 h, and fluorescence intensity was measured by an Envision plate reader (PerkinElmer, Shelton, CT).
% is scaled to controls: 0 for no effect and ±100 for the full control effect.

Chain of Vitamin D3 receptor (Homo sapiens) (P11473 whole entry, looked up): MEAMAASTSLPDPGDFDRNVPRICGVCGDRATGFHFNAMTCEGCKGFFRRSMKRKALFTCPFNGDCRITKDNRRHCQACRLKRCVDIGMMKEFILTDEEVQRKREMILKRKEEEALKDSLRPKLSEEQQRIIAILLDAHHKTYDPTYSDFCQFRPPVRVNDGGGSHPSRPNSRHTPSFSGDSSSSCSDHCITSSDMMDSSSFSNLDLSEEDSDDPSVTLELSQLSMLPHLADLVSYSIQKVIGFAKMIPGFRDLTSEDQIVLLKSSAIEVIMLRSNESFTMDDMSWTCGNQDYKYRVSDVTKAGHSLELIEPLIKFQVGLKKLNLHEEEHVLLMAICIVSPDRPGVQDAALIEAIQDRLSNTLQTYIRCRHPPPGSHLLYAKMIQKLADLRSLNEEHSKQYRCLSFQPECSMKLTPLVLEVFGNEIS

Row | SMILES | activation
1 | Cc1cc(NC(=O)C(=O)O)cc(C)c1Oc1ccc(O)c2c1CCC2 | -0.112%
2 | CC(=O)N(CC(=O)N(C)C)c1ccccc1 | 1.48%
3 | CCCCCCCCCCCCCCCC(=O)OC/C=C(C)/C=C/C=C(C)/C=C/C1=C(C)CCCC1(C)C | -9.87%
4 | CCN(CC)CCOc1ccc2c(c1)C(=O)c1cc(OCCN(CC)CC)ccc1-2 | 10.9%
5 | CC(=O)SCc1ccco1 | -4.29%
6 | CCCCCCCCCCCCCCCCCBr | 2.7% [at 29.5 µM]
7 | CC1=CC(=O)/C(=C(/C)O)C(=O)O1 | -1.32%
8 | NCc1ccccc1 | -9.37%
9 | Oc1ccc(O)c2c(O)cccc12 | -4.67%
10 | CC(C)(C)c1cc(O)c(C(C)(C)C)cc1O | -11.8%
11 | CCc1nn(C2CCCCC2)c2cc(C3(C#N)CCC(C(=O)O)CC3)ccc12 (stereo not given) | -18.9%
12 | CN(c1nccc(=O)[nH]1)C1CCN(c2nc3ccccc3n2Cc2ccc(F)cc2)CC1 | -13.8%
13 | N#Cc1cc2ccccc2c2ccccc12 | -1% [at 81.1 µM]
14 | COc1ccc2[nH]c(S(=O)Cc3ncc(C)c(OC)c3C)nc2n1 (stereo not given) | -3.17%
15 | CCOC(=O)CC(C)C | -0.298%
16 | CCCc1ccccc1 | 0.969%
17 | O=C(C(=O)c1ccc(Br)cc1)c1ccc(Br)cc1 | 0.409% [at 29.5 µM]
18 | CCCCCCCCCC=O | -7.87%
19 | Cn1c(=O)c2c(ncn2CC(O)CO)n(C)c1=O (stereo not given) | 17.5%
20 | C[C@@H](C1=C(CCN(C)C)Cc2ccccc21)c1ccccn1 | -0.795%

Row | SMILES | activation
21 | CC(=O)N(O)CCCCCNC(=O)CCC(=O)N(O)CCCCCNC(=O)CCC(=O)N(O)CCCCCN | -0.0261%
22 | c1ccc(OCc2ccc(CCCN3CCOCC3)cc2)cc1 | 9.85%
23 | CCCCOC(=O)/C=C\C(=O)OCCCC | 0.456% [at 81.1 µM]
24 | Nc1cnn([C@@H]2O[C@H](CO)[C@@H](O)[C@H]2O)c(=O)n1 | -20.7%
25 | COC(=O)CSc1cc(N=c2sc(=O)n3n2CCCC3)c(F)cc1Cl | 4.96%
26 | CC(=O)[C@@]1(O)CC[C@H]2[C@@H]3C[C@H](C)C4=CC(=O)CC[C@]4(C)[C@H]3CC[C@@]21C | -12.6%
27 | CN1CCC[C@@H]1c1cccnc1 | 11%
28 | CCN(CC)C(C)CN1c2ccccc2Sc2ccccc21 (stereo not given) | -7.77%
29 | NC(=S)N/N=C/c1cccnc1 | -3.43%
30 | COc1ccc([C@@H]2Sc3ccccc3N(CCN(C)C)C(=O)[C@@H]2OC(C)=O)cc1 | -1.22%
31 | CCCC(C)C | -1.21% [at 81.1 µM]
32 | CCCCOC(O)CC (stereo not given) | -1.87%
33 | CN1CCC(OC(c2ccccc2)c2ccccc2)CC1 | -12.6%
34 | O=C(c1ccc(O)cc1)c1ccc(O)cc1 | -9.27%
35 | CC(=O)OC/C=C/c1ccccc1 | 8.58%
36 | COC(Cc1ccccc1)OC | 0.397%
37 | CNS(=O)(=O)Cc1ccc2[nH]cc(CCN(C)C)c2c1 | -9.07%
38 | CCOC(=S)SSC(=S)OCC | -15.3%
39 | CCN(CC)CCNC(C(=O)OCCC(C)C)c1ccccc1 (stereo not given) | -2.25%
40 | CC(C)c1ccc2c(C(C)C)cc(C(C)C)c(S(=O)(=O)O)c2c1 | 3.23% [at 81.1 µM]
